Results published in PubChem BioAssay (NCATS).
Results filed as inconclusive are left out. A number with no mark means an inactive call. Activity calls are given as the source filed them. The call rests on the fitted dose curve; in most records, active means well fitted inhibition curve with a large enough effect; inconclusive means small, poorly fitted or top-dose-only effect; inactive means flat fitted curve, though single readings scatter.

assay: Primary qHTS for inhibitors of nuclear receptor binding SET domain protein 2 (NSD2) in an isogenic RCH-ACV NSD2 p.E1099K mutant (9B) (AID 1645876); conditions: RCH-ACV (leukaemia line) NSD2 E1099K (9B) viability, CellTiter-Glo, 72 h; series mostly up to 44.9 µM; activity change, negative = viability loss: at the top concentration; further: nearly all actives have a fitted effect of over 70% in size
On the % scale 0 is the no-effect control and ±100 the full control effect; potency means the concentration at half of the fitted maximal effect.

Structure (SMILES)	activity change, negative = viability loss	Potency	outcome
C[C@@H]1C(=O)OC[C@H]2C(C(=O)O)=C[C@@H]3CC(C)(C)C[C@]312	-8.18%	–	–
CC1(C)C2CC=C(COC3OC(COC4OCC(O)(CO)C4O)C(O)C(O)C3O)C1C2 (stereo not drawn)	-6.92% [at 17.3 µM]	–	–
Cc1cc(N(C)C)ccc1-c1nc2ccc(-c3nc4ccc(N5CCN(C)CC5)cc4[nH]3)cc2[nH]1	–	0.578 µM (active)	–
C=C1CCC2C(C)(C(=O)OC)CCCC2(C)C1CCC(C)CC(=O)O (stereo not drawn)	-13.5%	–	–
COC(=O)C1(C)c2[nH]c3ccccc3c2CCN1C(=O)CCl (stereo not drawn)	–	2.58 µM (active)	–
OCc1ccc(O[C@@H]2O[C@H](CO)[C@@H](O)[C@H](O)[C@H]2O)cc1	-15.7%	–	–
Cc1ccccc1CN1C2=NCCN2C(=O)C2=C1CCN(Cc1ccccc1)C2	-11.9%	–	–
CC1CCC2(C=O)C(CO)=CCCC2C1(C)CC(=O)O (stereo not drawn)	–	–	inactive
CC(=O)O[C@H]1C[C@@](O)(C(C)C)C2[C@@H](OC(=O)c3ccc(O)cc3)C[C@@]3(C)O[C@H]3C[C@]21C (stereo partly drawn)	-2.96% [at 17.3 µM]	–	–
C[C@@]12CC[C@@H]3[C@@](CC[C@H]4[C@@]3(C)CCC[C@@]4(C)C(=O)O)(CC1=O)C2	-22.5%	–	–
CC(=O)O[C@@H]1c2c(C)coc2C(=O)[C@@]23O[C@@H]2CC[C@H](C)[C@@]13C	-12.3%	–	–
CC1OC(O[C@H]2CC[C@@]3(C)C(CC[C@]4(C)C3CC=C3C5CC(C)(C)CC[C@]5(C(=O)OC5OC(CO)C(OC6OC(COC7OCC(O)C(O)C7O)C(O)C(O)C6O)C(O)C5O)CC[C@]34C)C2(C)C)C(O)C(O)C1OC1OCC(OC2OCC(O)C(O)C2O)C(O)C1O (stereo partly drawn)	–	–	inactive [at 9.23 µM]
CC1OC(OC2C(O)C(OC3CCC4(C)C(CCC5(C)C4CC=C4C6CC(C)(COC7OC(CO)C(O)C(O)C7O)CC(O)C6(C)CCC45C)C3(C)C)OC(C(=O)O)C2O)C(O)C(O)C1OC1OCC(O)C(O)C1O (stereo not drawn)	-10.7% [at 9.23 µM]	–	–
CC1CCC2(C(=O)O)CCC3(C)C(=CCC4C5(C)CCC(OC(=O)/C=C/c6ccccc6)C(C)(C)C5CCC43C)C2C1C (stereo not drawn)	-2.85% [at 17.3 µM]	–	–
C[C@@H]1O[C@@H](O[C@H]2[C@H](O)[C@@H](O)[C@H](OC3CCC4(C)C5CCC(C)(C(CO)OC6OC(CO)C(O)C(O)C6O)CC5=CCC4C3(C)C)O[C@@H]2CO)[C@H](O)[C@H](O)[C@H]1O (stereo partly drawn)	-8.41% [at 17.3 µM]	–	–
C=CC(C)(O)CC[C@H]1C(=C)CCC2[C@](C)(C(=O)O)CCC[C@@]21C (stereo partly drawn)	2.77%	–	–
C[C@@H]1CC[C@]2(C(=O)O[C@@H]3O[C@H](CO)[C@@H](O)[C@H](O)[C@H]3O)CC[C@]3(C)C(=CCC4[C@@]5(C)C[C@@H](O)[C@H](O)[C@](C)(C(=O)O)C5CC[C@]43C)[C@@H]2[C@]1(C)O (stereo partly drawn)	0.608% [at 17.3 µM]	–	–
C[C@H]1[C@H](O)O[C@@H]2O[C@@]3(C)CC[C@H]4[C@H](C)CC[C@@H]1[C@@]24OO3	–	1.18 µM (active)	–
